# PAX8 reporter – inhibitors of PAX8-driven TPO luciferase reporter, primary screen, RMG-I cells, single concentration. SteadyGlo, 24 h. actives 1.2% (n = 360,000). inhibition, % at 12.6 µM;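 active = mean replicate inhibition at least 60% with every replicate also reaching 60%; inconclusive = only one of the two criteria is met; inactive = mean below 60% and not all replicates reaching 60%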;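 also: luciferase light reporting Pax8 driven TPO promoter activity; plate controls were median of neutral control wells for no effect and mitoxantrone controls for full effect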
# EWS-Fli block – EWS/Fli-driven NR0B1 reporter inhibitors, primary screen, A673 cells, NR0B1 luciferase, luminescence, MLPCN library; viability-normalised; inhibition, % at 12.6 µM; actives 0.67% (n = 350,000);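 active = mean inhibition of at least 50% after viability correction, with every replicate also passing that limit; inconclusive = mean reaches 50% but only one of two replicates passes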;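 also: firefly luciferase signal divided by Alamar Blue viability fluorescence both relative to DMSO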
# GSIS activator – GLuc luminescence reporter in INS-1E cells, primary screen for activators of glucose-dependent secretion of insulin | INS-1E GLuc reporter insulin secretion, 2-3 h | activation, % at 16.6 µM | actives 0.61% (n = 370,000) | AID 743287, 2014;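 active = lowest replicate activation of at least 40%, so every replicate reaches that level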;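 also: 0% = median of neutral control wells and 100% = median of IBMX positive control wells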
# C2C12 statin – suppressors of statin myotoxicity in C2C12 myotubes, primary screen, cell-based, single point, plate reader; C2C12 myotubes + simvastatin, ATP luminescence, 48 h; scaled: DMSO 0, geranylgeraniol control 100; rescue of ATP level, % at 7.49 µM; actives 0.78% (n = 330,000); AID 602340, 2012;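 active = mean ATP rescue above about 67%, or every replicate alone reaching that limit, limit read from the data, passing the limit was not always enough; inconclusive = no clear call, values can overlap the other calls; inactive = mean under the limit and some replicate under it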;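 also: myotubes were challenged with 10 µM simvastatin during compound exposure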
# miR-122 sensor – miR-122 Renilla sensor signal increase in Huh7, primary screen, miR-122 inhibitor project, cell-based, single point, plate reader; Huh7 miR-122 Renilla luciferase sensor, 48 h; neutral wells = 0, positive control = 100; actives 0.3% (n = 340,000); activation (reporter increase), % at 12.5 µM;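 active = mean replicate activation score at least 90 and every replicate individually at or above 90; inconclusive = only one of the two criteria met; inactive = neither criterion met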;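 also: higher luciferase means less miR-122 activity so hits act as miR-122 inhibitors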
# HIV Env fusion – inhibitors of HIV-1 Env-driven cell-cell fusion, primary screen, HeLa-JRFL effector, CEM21 target cells, luciferase | actives 1.1% (n = 360,000) | inhibition, % at 12.3 µM;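 active = mean replicate inhibition score of at least 50 and every replicate individually at or above 50; inconclusive = only one of the two criteria met; inactive = mean below 50 and not all replicates reaching 50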;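 also: 0% = plate neutral controls and 100% = maraviroc near 300 nM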
# * = called active by the depositor; ? = inconclusive; . = no result given; [ ] = remark or other dose. Hits are enriched below; roughly 3.1% of the tested compounds scored in any of these assays.
SMILES,PAX8 reporter,EWS-Fli block,GSIS activator,C2C12 statin,miR-122 sensor,HIV Env fusion
C[C@@H]1CN([C@H](C)CO)C(=O)CCCn2cc(nn2)CO[C@H]1CN(C)C(=O)Nc1ccc(-c2cccs2)cc1,81.7*,-6.9,-1.5,3.1,-6.5,.
CO[C@@H]1CN(C)C(=O)c2cc(NC(=O)Nc3ccc(Cl)cc3)ccc2OC[C@@H](C)N(C)C[C@@H]1C,33.5,-2.7,-7.2,-28.0,.,-2.5[16.7 µM]
CC=Cc1ccc2n(c1=O)C[C@@H]1[C@@H](CO)[C@H](C(=O)NCCC)[C@H]2N1Cc1ccccc1 (mixture of isomers),-6.2,0.5,-23.1,13.4,0.9[16.7 µM],.
CC1CN(S(=O)(=O)c2ccc(C(=O)Nc3nc(-c4cc5ccccc5o4)cs3)cc2)CC(C)O1 (configuration not stated),13.8,15.9,-6.4,.,.,38.3
CCOc1ccc(NC(=O)COc2ccc(C(=O)NCCc3ccccc3)cc2)cc1,72.7*,-8.9,-10.3,.,17.9,.
CO[C@@H]1CN(C)C(=O)c2cc(NS(C)(=O)=O)ccc2OC[C@@H](C)N(S(=O)(=O)CC(F)(F)F)C[C@H]1C,.,3.4,2.5,6.5,-0.9[16.7 µM],.
Cc1nc2c(-c3ccc(F)cc3)cnn2c2c1CCC2,-0.7,-23.3,43.6*,.,.,-37.0
Clc1ccc(-c2cc(CN3CCCCC3)no2)cc1Cl,-11.6,-68.1,-5.8,-10.3,4.4,-11.4
O=C1O[C@@H](c2ccccc2)[C@@H](c2ccccc2)N2[C@@H](c3ccc(OCCO)cc3)[C@]3(C(=O)Nc4ccc(C#CC5=CCCCC5)cc43)[C@@H](C(=O)N3CCCCCCC3)[C@H]12,-5.9,-5.5,.,.,.,0.2[16.7 µM]
CS(=O)(=O)N1[C@@H]2CN(CC(F)(F)F)C[C@H]1C2c1ccccc1 (some centres not stated),.,.,3.6,.,.,.
CCCSc1ccc(-c2nn(-c3ccccc3)cc2/C=C(/C#N)C(=O)NCCCOC)cc1,3.6,2.5,49.9*,3.6,-2.1,24.7
COc1ccc(OC)c(CN2C(=O)c3ccccc3C2c2nnnn2-c2c(C)cccc2C)c1 (configuration not stated),8.2,-3.5,-28.5,.,.,67.9*
O=C(COC(=O)[C@H](Cc1c[nH]c2ccccc12)NC(=O)c1cccs1)NCc1ccccc1,65.6*,7.9,-12.7,.,-6.1,.
C[C@H](CO)N1C[C@H](C)[C@@H](CN(C)Cc2ccc(-c3ccccc3)cc2)Oc2cc(C#C[C@@H](C)O)ccc2S1(=O)=O,74.0*,-1.5,-13.3,-46.6,-18.0[16.7 µM],.
CN(CCOc1ccc(-c2ccn(S(=O)(=O)c3ccc(Cl)cc3)n2)cc1)c1ccccn1,7.1,.,.,30.7,-8.0,60.0*
Fc1ccccc1CNc1ncnc2sccc12,27.6,38.5,4.8,-31.3,-8.3,38.8
CCOc1ccc(/C=C2\SC(=S)NC2=O)cc1OC,-27.7,3.0,-60.5,11.9,4.8,1.5
C[C@H]1CN([C@@H](C)CO)C(=O)Cc2cc(NC(=O)Nc3ccc(C(F)(F)F)cc3)ccc2O[C@@H]1CN(C)C(=O)Nc1ccc(F)cc1,-4.8,-7.1,-2.6,2.9,3.2[16.7 µM],0.6[16.7 µM]
COc1ccc(CN2CCNC(=O)C2CC(=O)NCCCn2nnc3ccccc32)cc1C (configuration not stated),2.1,10.5,18.9,8.6,-1.4,60.9*
CN(C)C(=O)C[C@H]1C[C@@H]2c3cc(NC(=O)NC4CCCCC4)ccc3O[C@@H]2[C@H](CO)O1,-0.5,-11.6,0.9,-2.3,0.4[16.7 µM],75.4*[16.7 µM]
CCc1nc2c(OCc3ccc(C(F)(F)F)cc3)cccn2c1N(C)C(=O)c1ccc(C)cc1,-1.8,6.7,.,-14.2,-3.6,56.7*
CCN1CCN(c2ccc(S(=O)(=O)N3CCOCC3)cc2NC(=O)/C=C/c2ccc([N+](=O)[O-])cc2)CC1,72.2*,50.8,-1.2,18.3,-3.3,-16.1
CNC[C@H]1Oc2c(NC(=O)NC3CCCCC3)cccc2C(=O)N([C@H](C)CO)C[C@H]1C,4.6,1.3,10.6,18.5,0.6[16.7 µM],-9.8[16.7 µM]
CC(C)(C)S(=O)(=O)/C(C#N)=N/Nc1ccc(Cl)cc1,26.3,8.2,-23.8,.,.,58.4*
O=C(NCC[C@@H]1CC[C@@H](NC(=O)C2CCC2)[C@H](CO)O1)c1cc(Cl)cc(Cl)c1,3.4,3.2,4.0,-7.3,.,-0.5[16.7 µM]
O=C(Cn1c(C(F)(F)F)nc2ccccc21)c1ccccc1,.,8.7,-12.3,-2.0,.,.
COc1cc(NC(=S)NCc2ccc(S(N)(=O)=O)cc2)c(OC)cc1Cl,11.0,65.3*,8.4,.,.,16.7
CO[C@H]1CN(C)C(=O)c2cc(NC(C)=O)ccc2OC[C@H](C)N(S(=O)(=O)c2cn(C)cn2)C[C@@H]1C,.,2.7,-3.1,-22.9,.,-7.8[16.7 µM]

# High-throughput results: PubChem, Broad Institute
